Several values for one entry are separate records, joined by “and”; a condition that tells them apart may be missing. Identical values can stand only once. Results filed as inconclusive are left out. A call without a number means that no potency is given here. Some compounds were tested as several samples or in several runs, with calls that do not always agree. Activity calls are given as the source filed them. Unless noted, the call rests on the fitted dose curve.
Tests used:
[1] = Nuclear factor erythroid 2-related factor 2/antioxidant responsive element (Nrf2/ARE) small molecule agonists: qHTS cell viability counter screen in human keratinocytes (AID 1919968; active means well fitted curve in the direction sought with a large enough effect in the repeat runs; an effect the other way counts as inactive or inconclusive; further: nearly all actives have a fitted effect of over 55% in size; further: potency means the concentration at half of the fitted maximal effect)
Outline: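 Cytotoxicity was multiplexed with the Nrf2/ARE luciferase assay in the same wells. Stably transfected HaCaT keratinocytes were treated with test compounds for 23 h at 37 C. Cell viability was then measured by CellTiter-Fluor fluorescence.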

[2] = Nuclear factor erythroid 2-related factor 2/antioxidant responsive element (Nrf2/ARE) small molecule agonists: luciferase reporter gene qHTS assay in human keratinocytes (AID 1919969); further: nearly all actives have a fitted effect of over 35% in size; further: potency means the concentration at half of the fitted maximal effect
[3] = biological target: Gonadotropin-releasing hormone receptor (Homo sapiens) (UniProt P30968); assay: Human gonadotropin-releasing hormone receptor (GnRHR) small molecule agonists, calcium flux assay in GnRHR-HEK293 cells (AID 1920063); further: nearly all actives have a fitted effect of over 35% in size
Sequence of Gonadotropin-releasing hormone receptor (Homo sapiens) (P30968 whole entry, looked up): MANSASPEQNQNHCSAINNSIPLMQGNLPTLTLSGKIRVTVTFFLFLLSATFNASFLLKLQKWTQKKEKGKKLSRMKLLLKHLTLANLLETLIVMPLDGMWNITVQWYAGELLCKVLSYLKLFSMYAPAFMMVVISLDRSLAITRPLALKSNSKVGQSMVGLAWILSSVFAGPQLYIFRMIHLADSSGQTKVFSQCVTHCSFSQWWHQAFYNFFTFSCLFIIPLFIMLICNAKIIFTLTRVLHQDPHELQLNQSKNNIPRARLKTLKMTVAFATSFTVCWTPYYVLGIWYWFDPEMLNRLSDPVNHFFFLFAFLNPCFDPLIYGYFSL
Outline: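 Agonist activity was measured as intracellular calcium flux in HEK293 cells engineered to stably express human GnRHR. After dye loading for 1 hour at 37 C, compounds in DMSO were added and fluorescence was followed for 3 minutes.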

[4] = biological target: KiSS-1 receptor (Homo sapiens) (UniProt Q969F8); assay: Human kisspeptin (KISS1R) small molecule agonists, calcium flux assay in KISS1R-HEK293 cells (AID 1920064; active means well fitted curve in the direction sought with a large enough effect in the repeat runs; an effect the other way counts as inactive or inconclusive)
Sequence of KiSS-1 receptor (Homo sapiens) (Q969F8 whole entry, looked up): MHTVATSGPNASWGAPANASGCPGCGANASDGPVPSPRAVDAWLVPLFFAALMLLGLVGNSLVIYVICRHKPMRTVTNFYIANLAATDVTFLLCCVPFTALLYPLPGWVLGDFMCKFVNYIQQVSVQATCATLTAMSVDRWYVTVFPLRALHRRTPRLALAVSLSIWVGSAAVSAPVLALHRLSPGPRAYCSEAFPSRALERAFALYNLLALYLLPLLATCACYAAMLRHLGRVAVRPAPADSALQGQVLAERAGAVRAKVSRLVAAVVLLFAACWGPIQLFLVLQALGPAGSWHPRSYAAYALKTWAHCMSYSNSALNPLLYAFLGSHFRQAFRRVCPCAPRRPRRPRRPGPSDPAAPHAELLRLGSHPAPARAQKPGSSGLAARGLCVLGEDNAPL
Outline: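 Agonist activity is monitored as intracellular calcium rise in engineered HEK293 cells carrying human KISS1R. Cells are dye-loaded for 1 h at 37 C before compound addition, and fluorescence is recorded for 3 min.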

[5] = G protein-coupled receptor (GPCR) small molecule agonists, calcium flux assay: HEK293 wild type cell line counter screen (AID 1920065)
Outline: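 Seed cells, incubate 18 h (37 C, 5% CO2); add calcium dye, 1 h at 37 C; pin-transfer compounds, ATP control or DMSO; read fluorescence 480/540 nm each second for 3 min.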

[6] = p53 small molecule agonists, cell-based qHTS assay with human liver microsomes (AID 1963577);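 further: p53 response element beta-lactamase reporter cells with liver microsomes plus NADPH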
Outline: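 In this qHTS, p53 response-element beta-lactamase cells receive test compound together with a microsome/NADPH activating system (0.5 mg/mL final each) and are incubated 16 h at 37 C before LiveBLAzer fluorescence detection.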

[7] = p53 small molecule agonists, cell-based qHTS assay with rat liver microsomes: qHTS cell viability counter screen (AID 1963580); further: nearly all actives have a fitted effect of over 45% in size
Outline: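 Counter screen for cytotoxicity under metabolic activation: rat liver microsomes and NADPH, 0.5 mg/mL final each, added with compounds to p53RE-bla HCT-116 cells; 16 h at 37 C, then ATP luminescence read.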

[8] = p53 small molecule agonists, cell-based qHTS assay: qHTS cell viability counter screen (AID 1963581); further: nearly all actives have a fitted effect of over 45% in size; further: potency means the concentration at half of the fitted maximal effect
Outline: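 Viability was counter-screened in parallel with the p53 agonist reporter by measuring intracellular ATP luminescence in the same HCT-116 p53RE-bla wells after 16 h compound treatment at 37 C.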

[9] = p53 small molecule agonists, cell-based qHTS assay (AID 1963582; active means well fitted activation curve with a large enough effect in the signal ratio in the repeat runs, not every such curve was filed as active; the % refers to the signal ratio)
Outline: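 Cells carrying a p53-responsive bla reporter are treated with test compounds for 16 h at 37 C; beta-lactamase activity is then detected with LiveBLAzer B/G FRET substrate after 2 h at room temperature.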

[10] = biological target: 5-hydroxytryptamine receptor 2A (Homo sapiens) (UniProt P28223); assay: 5-hydroxytryptamine receptor 2A (HTR2A) small molecule antagonists, cell-based qHTS assay (AID 1963586); further: nearly all actives have a fitted effect of over 45% in size
Sequence of 5-hydroxytryptamine receptor 2A (Homo sapiens) (P28223 whole entry, looked up): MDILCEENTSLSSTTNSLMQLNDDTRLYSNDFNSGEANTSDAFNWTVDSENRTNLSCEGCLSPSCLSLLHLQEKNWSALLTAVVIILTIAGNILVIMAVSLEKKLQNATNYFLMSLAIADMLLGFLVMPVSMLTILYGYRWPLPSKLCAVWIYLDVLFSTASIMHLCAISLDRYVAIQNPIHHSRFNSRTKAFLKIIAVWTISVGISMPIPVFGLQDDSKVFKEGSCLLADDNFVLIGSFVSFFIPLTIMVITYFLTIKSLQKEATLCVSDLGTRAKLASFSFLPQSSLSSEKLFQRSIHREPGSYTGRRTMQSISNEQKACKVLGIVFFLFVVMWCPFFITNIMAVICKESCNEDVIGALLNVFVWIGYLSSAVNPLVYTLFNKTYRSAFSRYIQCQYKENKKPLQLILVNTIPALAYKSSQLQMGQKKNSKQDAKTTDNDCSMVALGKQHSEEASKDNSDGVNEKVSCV
Outline: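 CHO cells stably expressing human HTR2A were plated for 18 h at 37 C, then loaded with calcium dye for 1 h. Compounds were preincubated 5 min at room temperature before DOI (4 nM solution) was added. Kinetic fluorescence was read for 3 min.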

[11] = biological target: 5-hydroxytryptamine receptor 2A (Homo sapiens) (UniProt P28223); assay: 5-hydroxytryptamine receptor 2A (HTR2A) small molecule agonists, cell-based qHTS assay (AID 1963587); further: nearly all actives have a fitted effect of over 30% in size
Outline: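 HTR2A-CHO cells, plated 18 h at 37 C/5% CO2, dye-loaded 1 h at 37 C; compounds in DMSO added by pin tool (agonist mode). Intracellular calcium flux read as kinetic fluorescence on FDSS over 2 min at 1 s intervals.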

[12] = biological target: Muscarinic acetylcholine receptor M1 (Homo sapiens) (UniProt P11229); assay: Cholinergic receptor muscarinic 1 (CHRM1) small molecule agonists, cell-based qHTS assay (AID 1963589); further: nearly all actives have a fitted effect of over 35% in size
Sequence of Muscarinic acetylcholine receptor M1 (Homo sapiens) (P11229 whole entry, looked up): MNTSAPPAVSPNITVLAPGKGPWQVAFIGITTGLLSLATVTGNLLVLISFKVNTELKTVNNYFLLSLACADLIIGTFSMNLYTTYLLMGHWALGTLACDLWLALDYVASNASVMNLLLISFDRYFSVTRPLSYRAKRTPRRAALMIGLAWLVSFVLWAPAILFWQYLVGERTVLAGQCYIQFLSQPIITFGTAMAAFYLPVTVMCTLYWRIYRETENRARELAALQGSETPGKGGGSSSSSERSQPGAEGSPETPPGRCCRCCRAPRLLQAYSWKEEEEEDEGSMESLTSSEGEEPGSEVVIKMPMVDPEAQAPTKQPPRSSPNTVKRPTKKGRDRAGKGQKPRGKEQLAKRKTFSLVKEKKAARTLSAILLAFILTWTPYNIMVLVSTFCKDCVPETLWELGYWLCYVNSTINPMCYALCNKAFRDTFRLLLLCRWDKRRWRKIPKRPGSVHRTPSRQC
Outline: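 Cells were plated and incubated 18 h at 37 C/5% CO2, loaded with calcium dye for 1 h at 37 C, then treated with compounds in DMSO. Fluorescence was recorded kinetically at 1 sec intervals.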

[13] = cAMP Responsive Elements (CRE) small molecule agonists, cell-based qHTS assay (AID 1963590)
Outline: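 Cells carrying a CRE-driven beta-lactamase reporter (HEK 293T) are seeded, incubated overnight (18 h), and treated with test compounds for 3 h at 37 C; reporter activity is then detected with a FRET substrate after 2 h at room temperature.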

[14] = cAMP Responsive Elements (CRE) small molecule antagonists, cell-based qHTS assay (AID 1963591; active means well fitted inhibition curve with a large enough effect in the signal ratio in the repeat runs, not every such curve was filed as active; the % refers to the signal ratio)
Outline: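 Cells (CRE-bla HEK 293T, DMEM with 10% dialyzed FBS and 25 mM HEPES) are seeded and incubated 18 h. Compounds are added with NKH477 agonist at 0.25 uM final for 3 h, then FRET substrate for 2 h.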

[15] = biological target: Beta-2 adrenergic receptor (Homo sapiens) (UniProt P07550); assay: Adrenergic beta2 receptor (ADRB2) small molecule antagonists, cell-based qHTS assay (AID 1963592); further: series mostly up to about 92 µM; nearly all actives have a fitted effect of over 50% in size
Sequence of Beta-2 adrenergic receptor (Homo sapiens) (P07550 whole entry, looked up): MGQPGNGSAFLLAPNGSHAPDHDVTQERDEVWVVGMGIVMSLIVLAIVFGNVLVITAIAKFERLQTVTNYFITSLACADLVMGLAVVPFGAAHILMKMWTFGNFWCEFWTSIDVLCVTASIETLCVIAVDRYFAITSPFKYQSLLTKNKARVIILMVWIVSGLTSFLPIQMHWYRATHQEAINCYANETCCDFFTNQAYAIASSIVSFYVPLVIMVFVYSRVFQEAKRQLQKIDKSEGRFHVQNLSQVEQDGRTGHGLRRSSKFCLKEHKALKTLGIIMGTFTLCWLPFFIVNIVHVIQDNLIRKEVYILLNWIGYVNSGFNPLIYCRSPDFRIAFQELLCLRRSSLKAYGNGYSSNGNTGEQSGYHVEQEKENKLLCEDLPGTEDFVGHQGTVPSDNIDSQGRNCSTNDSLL
Outline: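 Assay format: CHO-ADRB2 cells, 18-20hr seeding at 37C/5% CO2, then compound plus 1nM isoproterenol agonist mix for 0.5hr RT. Homogeneous time-resolved fluorescence cAMP detection after 1hr, expressed as 665/615 nm ratio.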

[16] = biological target: D(2) dopamine receptor (Homo sapiens) (UniProt P14416); assay: Dopamine D2 receptor (DRD2) small molecule agonists, cell-based qHTS assay (AID 1963594); further: nearly all actives have a fitted effect of over 35% in size
Sequence of D(2) dopamine receptor (Homo sapiens) (P14416 whole entry, looked up): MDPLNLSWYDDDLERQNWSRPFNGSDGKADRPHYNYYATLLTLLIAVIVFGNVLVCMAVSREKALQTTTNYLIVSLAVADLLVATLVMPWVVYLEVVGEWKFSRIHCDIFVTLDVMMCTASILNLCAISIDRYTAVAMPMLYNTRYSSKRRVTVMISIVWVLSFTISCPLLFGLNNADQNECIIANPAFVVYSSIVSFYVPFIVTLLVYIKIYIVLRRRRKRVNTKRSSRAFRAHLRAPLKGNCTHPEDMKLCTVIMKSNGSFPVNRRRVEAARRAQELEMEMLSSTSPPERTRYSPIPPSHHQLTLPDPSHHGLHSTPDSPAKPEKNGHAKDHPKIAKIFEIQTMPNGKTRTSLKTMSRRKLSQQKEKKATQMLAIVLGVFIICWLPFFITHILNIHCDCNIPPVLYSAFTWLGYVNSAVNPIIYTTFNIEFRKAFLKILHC
Outline: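 HEK293 cells stably expressing DRD2 were cultured 24 h at 37 C, then given Ro20-1724 (0.1 mM final) and compounds for 10 min at room temperature. NKH477 (200nM) was then added for 30 min. cAMP was read by HTRF.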

[17] = biological target: D(2) dopamine receptor (Homo sapiens) (UniProt P14416); assay: Dopamine D2 receptor (DRD2) small molecule antagonists, cell-based qHTS assay (AID 1963595; active means well fitted inhibition curve with a large enough effect in the signal ratio in the repeat runs, with a control signal flat; the % refers to the signal ratio)
Outline: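 Antagonist mode in DRD2-HEK293 cells: after compound addition with 0.1 mM Ro20-1724, cells received quinpirole (12 nM) and NKH477 (200 nM) for 30 min at room temperature; HTRF cAMP read after 1 h detection.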

[18] = p53 small molecule agonists, cell-based qHTS assay with human liver microsomes: qHTS cell viability counter screen (AID 1963579); further: nearly all actives have a fitted effect of over 45% in size
Outline: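 Metabolically activated exposure: compounds, human liver microsomes and NADPH (0.5 mg/mL final apiece) were added to p53RE-bla cells seeded 5 h earlier, left 16 h at 37 C, and then assessed for viability by CellTiter-Glo luminescence.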

[19] = biological target: Muscarinic acetylcholine receptor M1 (Homo sapiens) (UniProt P11229); assay: Cholinergic receptor muscarinic 1 (CHRM1) small molecule antagonists, cell-based qHTS assay (AID 1963588); further: nearly all actives have a fitted effect of over 40% in size
Outline: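 Compounds were tested at 15 concentrations in three independent runs. Dye-loaded CHRM1-CHO cells were exposed 5 min at room temperature before stimulation by acetylcholine added at 50nM. Intracellular calcium was read kinetically on FDSS for 3 min.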

[20] = biological target: Beta-2 adrenergic receptor (Homo sapiens) (UniProt P07550); assay: Adrenergic beta2 receptor (ADRB2) small molecule agonists, cell-based qHTS assay (AID 1963593);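 further: CHO cells stably overexpressing human ADRB2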
Outline: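 CHO cells stably over-expressing ADRB2 were plated overnight at 37C, then dosed with compounds plus a stimulation mix containing 100uM IBMX and 25uM Ro-20-1724 for 0.5hr at room temperature. cAMP was measured by HTRF competition, 1hr.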

SMILES | Potency [1] | Potency [2] | Potency [3] | Potency [4] | Potency [5] | Potency [6] | Potency [7] | Potency [8] | Potency [9] | Potency [10] | Potency [11] | Potency [12] | Potency [13] | Potency [14] | Potency [15] | Potency [16] | Potency [17] | Potency [18] | Potency [19] | Potency [20]
OCCOc1ccc(OCCO)cc1 | inactive | inactive | inactive | inactive | inactive | inactive | inactive | inactive | inactive | inactive | inactive | inactive | inactive | inactive | inactive | inactive | inactive | – | – | –
COC(=O)CC(C(C)=O)C(=O)OC (stereo not drawn) | inactive | inactive | inactive | inactive | inactive | inactive | inactive | inactive | inactive | inactive | inactive | inactive | inactive | inactive | inactive | – | inactive | inactive | inactive | –
Cc1ccccc1S(N)(=O)=O | inactive | inactive | inactive | inactive | inactive | inactive | inactive | inactive | inactive | inactive | inactive | inactive | inactive | inactive | inactive | inactive | inactive | inactive | inactive | –
CC1=CC(=O)c2ccccc2C1=O | 27.3 µM (active) and 26.6 µM (active) | 13.3 µM (active) | inactive | inactive | inactive | inactive | inactive | 40.8 µM (active) and inactive | inactive | inactive | inactive | inactive | – | inactive | inactive | inactive | inactive | inactive | inactive | inactive

Source: PubChem BioAssay (Tox21)
